Data taken from PubChem BioAssay (NCATS).
Values joined by “and” are separate entries in the source; they are usually repeats but may differ in a detail not shown here. Equal entries are not always repeated. Inconclusive results are not listed. Entries that show only a call come without a potency. Unmarked numbers belong to inactive results. Active and inactive are the calls of the source. The call rests on the fitted dose curve; in most records, active means well fitted inhibition curve with a large enough effect; inconclusive means small, poorly fitted or top-dose-only effect; inactive means flat fitted curve, though single readings scatter. Where a SMILES comes first, the peptide text is derived from it. [ ]: non-standard residue; d: D form. pGlu = O=C1CC[C@@H](C(=O)O)N1; Thz = O=C(O)[C@@H]1CSCN1

How the values were obtained:
[1] = qHTS profiling for inhibitors of Plasmodium falciparum proliferation (AID 504749); further: nearly all actives have a fitted effect of over 60% in size; details: P. falciparum in erythrocytes, SYBR Green DNA, 72 h
How it was run: (§1)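 Infected RBCs, 0.3% parasitemia/2.5% Hct final; cpd 72 h, 37 C, 5% CO2; lysis buffer with saponin/triton/SYBR Green I, o/n RT dark; FI 485/535; norm. to artemisinin (0.29 uM) and DMSO.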

[2] = test system: 3D7; assay: as above; details: P. falciparum in erythrocytes, SYBR Green DNA, 72 h; series mostly up to 28.7 µM
How it was run: as §1

[3] = test system: 7G8; assay: as above; details: P. falciparum in erythrocytes, SYBR Green DNA, 72 h; series mostly up to 28.7 µM
How it was run: as §1

[4] = test system: AA1029; assay: as above; details: P. falciparum in erythrocytes, SYBR Green DNA, 72 h; series mostly up to 28.7 µM
How it was run: as §1

[5] = test system: AS120; assay: as above; details: P. falciparum in erythrocytes, SYBR Green DNA, 72 h; series mostly up to 28.7 µM
How it was run: as §1

[6] = test system: ATS189; assay: as above; details: P. falciparum in erythrocytes, SYBR Green DNA, 72 h; series mostly up to 28.7 µM
How it was run: as §1

[7] = test system: ATS95; assay: as above; details: P. falciparum in erythrocytes, SYBR Green DNA, 72 h; series mostly up to 28.7 µM
How it was run: as §1

[8] = test system: C2A; assay: as above; details: P. falciparum in erythrocytes, SYBR Green DNA, 72 h; series mostly up to 28.7 µM
How it was run: as §1

[9] = test system: CP185; assay: as above; details: P. falciparum in erythrocytes, SYBR Green DNA, 72 h; series mostly up to 28.7 µM
How it was run: as §1

[10] = test system: CP191; assay: as above; details: P. falciparum in erythrocytes, SYBR Green DNA, 72 h; series mostly up to 28.7 µM
How it was run: as §1

[11] = test system: CP192; assay: as above; details: P. falciparum in erythrocytes, SYBR Green DNA, 72 h; series mostly up to 28.7 µM
How it was run: as §1

[12] = test system: CP194; assay: as above; details: P. falciparum in erythrocytes, SYBR Green DNA, 72 h; series mostly up to 28.7 µM
How it was run: as §1

[13] = test system: CP201; assay: as above; details: P. falciparum in erythrocytes, SYBR Green DNA, 72 h; series mostly up to 28.7 µM
How it was run: as §1

[14] = test system: CP203; assay: as above; details: P. falciparum in erythrocytes, SYBR Green DNA, 72 h; series mostly up to 28.7 µM
How it was run: as §1

[15] = at 28.7 µM (top of the series), parasite line A
[16] = at 28.7 µM (top of the series), parasite line B
[17] = at 12.8 µM (top of the series), parasite line A
[18] = at 12.8 µM (top of the series), parasite line B
Potency means the concentration at half of the fitted maximal effect.

Compound	activity, negative = inhibition [1, 15]	activity, negative = inhibition [1, 16]	Potency [2]	Potency [3]	Potency [4]	Potency [5]	Potency [6]	Potency [7]	Potency [8]	Potency [9]	Potency [10]	Potency [11]	Potency [12]	Potency [13]	Potency [14]	Potency ([1]; parasite line B)	Potency ([1]; parasite line A)	activity, negative = inhibition [1, 17]	activity, negative = inhibition [1, 18]
COc1cc2c3cc1Oc1cc(ccc1O)C[C@@H]1c4c(cc(OC)c(O)c4Oc4ccc(cc4)C[C@@H]3N(C)CC2)CC[N+]1(C)C	5.03%	8.98%	inactive	inactive	inactive	inactive	inactive	inactive	inactive	inactive	inactive	inactive	inactive	inactive	inactive				
CC1OC1P(=O)(O)O (stereo not drawn)	-11.9%	1.11%	inactive	inactive	inactive	inactive	inactive	inactive	inactive	inactive	inactive	inactive	inactive	inactive	inactive				
Cc1ccccc1CNc1ncnc2c1ncn2C1OC(CO)C(O)C1O (stereo not drawn)	17.8%	-2%	inactive	inactive	inactive	inactive	inactive	inactive	inactive	inactive	inactive	inactive	inactive	inactive	inactive				
C=CCCCCCCCCC(=O)O	5.45%	15%	inactive	inactive	inactive	inactive	inactive	inactive	inactive	inactive	inactive	inactive	inactive	inactive	inactive				
CC(N)C(=O)OC(C)(C)Cc1ccc(Cl)cc1 (stereo not drawn)	3.68%	0.818%	inactive	10 µM (active)					inactive		inactive	inactive			12 µM (active)				
CN1[C@@H](CC(=O)c2ccccc2)CCC[C@H]1C[C@H](O)c1ccccc1	-28.5%		inactive	8.91 µM (active)	11.2 µM (active)	12.6 µM (active)			inactive					inactive	inactive	12.6 µM (active)			
COc1ccc(/C=C/C(=O)Nc2ccccc2C(=O)O)cc1OC	3.65%	-0.207%	inactive		inactive	inactive	inactive	inactive	inactive	inactive	inactive	inactive	inactive	inactive	inactive				
CC(=O)[C@]1(O)Cc2c(O)c3c(c(O)c2[C@@H](O[C@H]2C[C@H](N)[C@H](O)[C@H](C)O2)C1)C(=O)c1c(O)cccc1C3=O			3.16 µM (active)	1.12 µM (active)	7.08 µM (active)	7.94 µM (active)	10 µM (active)	7.08 µM (active)			6.31 µM (active)	13.5 µM (active)	13.5 µM (active)		9.53 µM (active)	12.6 µM (active)	7.08 µM (active)		
c1ccc2sc(SN3CCOCC3)nc2c1	-12.8%		inactive	11.2 µM (active)	inactive		inactive	inactive	inactive	inactive	inactive	inactive	inactive	inactive	inactive				
Cc1cc(O)c2ccccc2c1O	7.28%	-10.1%	12.6 µM (active)		inactive	inactive	inactive	inactive	inactive	inactive	inactive	inactive	inactive	inactive	inactive				
NC(=O)C(c1ccccc1)(c1ccccc1)[C@@H]1CCN(CCc2ccc3c(c2)CCO3)C1	-17.4%	-5.16%	inactive	11.2 µM (active)			inactive		inactive			inactive							
CCCCCCCCCCCC(=O)[O][Sn]([CH2]CCC)([CH2]CCC)[O]C(=O)CCCCCCCCCCC	-9.86%	-5.91%	inactive	inactive	inactive	inactive	inactive	inactive	inactive	inactive	inactive	inactive	inactive	inactive	inactive				
COc1cc(/C=C/C(=O)N2CCN(CC(=O)N3CCCC3)CC2)cc(OC)c1OC	1.12%	8.7%	inactive	10 µM (active)	inactive		inactive	inactive	inactive	inactive	inactive	inactive	inactive	inactive	inactive				
C=CCN1C(=O)C(CC(C)C)NC1=S (stereo not drawn)	-18.4% and 2.94%	-2.47% and 3.7%	inactive	inactive	inactive	inactive	inactive	inactive	inactive	inactive	inactive	inactive	inactive	inactive	inactive				
O=C(O)c1ccccc1Nc1cccc(C(F)(F)F)c1	-6.43%	10.3%	inactive	inactive	inactive	inactive	inactive	inactive	inactive	inactive			inactive	inactive	inactive				
O=C1CN(/N=C/c2ccc(-c3ccc([N+](=O)[O-])cc3)o2)C(=O)N1	-11.3%	-1.58%			inactive	inactive	inactive	inactive	inactive	inactive	7.08 µM (active)	inactive	inactive		inactive				
O=c1[nH]c2ccccc2n1CCCN1CCN(C(c2ccccc2)c2ccccc2)CC1	-13.9%			7.08 µM (active)					inactive					inactive					

Compound	activity, negative = inhibition [1, 15]	activity, negative = inhibition [1, 16]	Potency [2]	Potency [3]	Potency [4]	Potency [5]	Potency [6]	Potency [7]	Potency [8]	Potency [9]	Potency [10]	Potency [11]	Potency [12]	Potency [13]	Potency [14]	Potency ([1]; parasite line B)	Potency ([1]; parasite line A)	activity, negative = inhibition [1, 17]	activity, negative = inhibition [1, 18]
O=C1CC[C@@H](C(=O)N2CSC[C@H]2C(=O)O)N1 ([pGlu]-[Thz]-OH)	14.8%	2.84%	inactive	inactive	inactive	inactive	inactive	inactive	inactive	inactive	inactive	inactive	inactive	inactive	inactive				
Clc1ccccc1-c1nc(-c2ccncc2)no1	11.4%	-1.37%	inactive	10 µM (active)	inactive		inactive	inactive	inactive	inactive	inactive	inactive	inactive	inactive	inactive				
Oc1c(Br)cc(Br)c2cccnc12	-4.99%	-18.5%	inactive		inactive		inactive	inactive	inactive	inactive	inactive	inactive	inactive	inactive	inactive				
CCCOC(=O)c1ccc(O)cc1	4.05%	3.75%	inactive		inactive	inactive	inactive	inactive	inactive	inactive	inactive	inactive	inactive	inactive	inactive				
CCCCC[C@H](O)/C=C/[C@@H]1[C@@H](C/C=C\CCCC(=O)O)[C@@H](O)C[C@H]1O	7.31%	11%	inactive		inactive	inactive	inactive	inactive	inactive	inactive	inactive	inactive	inactive	inactive	inactive				
COc1cc(/C=C/C(=O)CC(=O)/C=C/c2ccc(O)c(OC)c2)ccc1O			10 µM (active)	11.2 µM (active)					10 µM (active)										
Cc1c(Nc2ncccc2C(=O)O)cccc1C(F)(F)F			inactive	inactive	inactive	inactive	inactive	inactive	inactive	inactive	inactive	inactive	inactive	inactive	inactive			7.85%	-2.62%
CN1[C@@H]2CC[C@H]1CC(OC(=O)C(CO)c1ccccc1)C2 (stereo partly drawn)	-2.42%		inactive	inactive	inactive	inactive	inactive	inactive	inactive	inactive	inactive	inactive	inactive	inactive	inactive				
CCCCCCCCCCCCCCCC(=O)OC(C)C			inactive	inactive	inactive	inactive	inactive	inactive	inactive	inactive	inactive	inactive	inactive	inactive	inactive				
CN(C)c1ccc(C(=C2C=CC(=[N+](C)C)C=C2)c2ccccc2)cc1			2.24 µM (active)	11.2 µM (active)	8.91 µM (active)	11.2 µM (active)	7.94 µM (active)		12.6 µM (active)		7.94 µM (active)	inactive			10.7 µM (active)	11.2 µM (active)	11.2 µM (active)		
O=C(O)COc1ccc(C(=O)c2cccs2)c(Cl)c1Cl	17.6% and 6.75%	6.94% and 2.12%	inactive	inactive	inactive	inactive	inactive	inactive	inactive	inactive	inactive	inactive	inactive	inactive	inactive				
Nc1cc(-c2ccncc2)c[nH]c1=O	17.9%	15.4%	inactive		inactive	inactive	inactive	inactive	inactive	inactive	inactive	inactive	inactive	inactive	inactive				
O=C(CCN1CCN(CCO)CC1)N1c2ccccc2Sc2ccc(C(F)(F)F)cc21				7.94 µM (active)	inactive	14.1 µM (active)	11.2 µM (active)	inactive			4.47 µM (active)	inactive		inactive	inactive		14.1 µM (active)		
CN1[C@@H]2CC[C@H]1CC(OC(c1ccccc1)c1ccccc1)C2 (stereo partly drawn)			inactive	5.62 µM (active) and 7.08 µM (active)		12.6 µM (active)		12.6 µM (active)	inactive		8.91 µM (active)	inactive							
CCOc1ccc2nc(S(N)(=O)=O)sc2c1	-5.98%		inactive	inactive	inactive	inactive	inactive		inactive	inactive	inactive	inactive	inactive	inactive	inactive				
CCCSc1ccc2nc(NC(=O)OC)[nH]c2c1			inactive	inactive	inactive	inactive	inactive	inactive	inactive	inactive		inactive		inactive	inactive			-19.4%	-12.4%
Nc1c(CC(=O)O)cccc1C(=O)c1ccc(Br)cc1	12.5%	11.2%	inactive	inactive	inactive	inactive	inactive	inactive	inactive	inactive	inactive	inactive	inactive	inactive	inactive				
